Molecules are shown by their SMILES. Results filed as inconclusive are left out. A number with no mark means an inactive call. Active and inactive are the calls of the source. The call rests on the fitted dose curve; in most records, active means well fitted inhibition curve with a large enough effect; inconclusive means small, poorly fitted or top-dose-only effect; inactive means flat fitted curve, though single readings scatter.

Here are results for 37 compounds from PubChem BioAssay (NCATS).
Potency means the concentration at half of the fitted maximal effect.

For the assay, the system named is Zika virus NS2B-NS3 protease. The assay can be described thus: Primary screen GU AMC qHTS for Zika virus inhibitors (AID 1347154). Further: nearly all actives have a fitted effect of over 70% in size.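 On activity change, negative = inhibition: 0% = no-inhibitor control and -100% = no-enzyme control.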 Particulars: Zika NS2B-NS3 unlinked protease, AMC fluorogenic substrate; series mostly up to 54.1 µM; activity change, negative = inhibition: at the top concentration. In short, it runs like this:
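Unlinked Zika NS2B hydrophilic domain–NS3 protease complex at 25 nM in 10 mM Tris-HCl pH 8.0, 0.01% Tween 20, with an AMC peptide substrate. Fluorescence change (340/450 nm) over 15 min at room temperature, normalized to controls, fitted to 4-parameter Hill.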
(In general: qHTS replaces the single test concentration by a dilution series.)
On to `O=c1ccn([C@@H]2O[C@H](CO)[C@H](O)[C@H]2O)c(=O)[nH]1`, for which the “activity change, negative = inhibition” value is -3.64%. On the same count and under the same terms, with `CC(C)(C)C(=O)Oc1ccc2c(c1)nc(NC(=O)c1cccc([N+](=O)[O-])c1)n2CCCO` the figure was 11.9%; with `CC(C)C[C@H](CC(=O)O)C(=O)N[C@@H](Cc1c[nH]c2ccccc12)C(=O)N[C@@H](C)c1ccccc1`, -4.2%; with `CCC(=O)NC[C@H](Cc1ccc(OCCc2nc(-c3ccccc3)oc2C)cc1)NC(C)=CC(=O)c1ccc(C(F)(F)F)cc1`, -1.64%.

On to `COc1ccc2c3c1OC1C[C@@H](O)C=C[C@@]31CCN(C)C2` (some centres not stated), for which the “activity change, negative = inhibition” value is -5.16%. Turning to `CCOC(=O)C1=C(N)Oc2ccc(Br)cc2C1C(C#N)C(=O)OCC` (configuration not stated), the Potency entry was “inactive”.

Consider `CN(C)Cc1cccc(N=C(c2ccccc2)c2c(O)[nH]c3cc(C(=O)N(C)C)ccc23)c1`, for which the “activity change, negative = inhibition” value was -0.327%.

Regarding `O=C(NCc1ccccc1)c1csc(Nc2ccncn2)n1`, the “activity change, negative = inhibition” value was -2.53%. Turning to `COc1ccc(-c2coc3cc(O)ccc3c2=O)cc1`, the Potency was 26.7 µM (active). As to `COc1cc2ncnc(-n3nc(-c4ccccn4)nc3N)c2cc1OC`, the “activity change, negative = inhibition” value is 10.9%. On the same count and under the same terms, with `CC(C)C(=O)Nc1ncc(-c2cc(C(F)F)nn2-c2c(Cl)cccc2Cl)s1` the figure was 8.96%; with `CC(C)(C)NC(=O)Nc1cccc(Nc2ncc(F)c(NC(C)(C)CO)n2)c1`, 8.76%; with `NC(=O)[C@@H](CCC(F)(F)F)N(Cc1ccc(-c2ncon2)cc1F)S(=O)(=O)c1ccc(Cl)cc1`, -4.66%. `O=c1cc(CN2CCOCC2)occ1OCCCCCSc1ccnc2cc(C(F)(F)F)ccc12`: the “activity change, negative = inhibition” value is 7.91%. The same measure, in the same setting: with `O=c1c(-c2ccc(O)cc2)coc2cc(OC3O[C@H](CO)[C@H](O)[C@H](O)[C@H]3O)cc(O)c12` (some centres not stated) the figure was -18.5%. Same read-out and setting: the result for `Nc1ncnc2c1nc(Cl)n2[C@@H]1O[C@H](CO)[C@@H](O)[C@@H]1O` reads 5.15%; that for `CCOC1OC(=O)C[C@H]1NC(=O)[C@@H]1CCCN1C(=O)[C@@H](NC(=O)c1ccc(N)c(Cl)c1)C(C)(C)C` (some centres not stated), 7.2%. `CC=CC(=O)N(CC)c1ccccc1C`: the “activity change, negative = inhibition” value was 14.5%. Take `Cc1cccc(Nc2nc(-c3ccncc3)cs2)c1`: the “activity change, negative = inhibition” value is 2.5%. The same measure, in the same setting: with `O=C(Nc1c(Cl)cncc1Cl)c1ccc(OC(F)F)c(OCC2CC2)c1` the figure was -3.73%; with `NC1CCC(Nc2nc(Nc3ccc(C(=O)N4CCCCC4)cc3)c3ncn(-c4cccc(F)c4)c3n2)CC1` (configuration not stated), 2.5%; with `CC(C)C(=O)Oc1ccc(CO)cc1[C@H](CCN(C(C)C)C(C)C)c1ccccc1`, -2.22%. Still for that read-out and setting: the result for `CCC(CC)[C@H](NC(C)=O)[C@@H]1[C@H](O)[C@@H](C(=O)O)C[C@@H]1N=C(N)N` reads 3.88%. Same read-out and setting: the result for `CC=CCC=CCCC(=O)[C@H]1O[C@@H]1C(N)=O` reads 4.44%. Turning to `N#C[C@H]1C[C@H]2C[C@@H]2N1C(=O)[C@@H](N)C12CC3CC(CC(O)(C3)C1)C2`, the “activity change, negative = inhibition” value is -3.49%. On the same count and under the same terms, the result for `Cc1ccc(C(C)(O)c2nc3ccccc3s2)c(C)c1` (configuration not stated) reads -3.95%.

`Oc1ccc(C2=Cc3ccc(O)cc3OC2)cc1`: the “activity change, negative = inhibition” value is -0.671%. Consider `COc1ccc(C2CC(c3ccccc3)=NN2c2ccc(S(N)(=O)=O)cc2)cc1` (configuration not stated), for which the “activity change, negative = inhibition” value is 981%.

For `CC(C)C(C)C=CC(C)C1CCC2C3=CC=C4CC(O)CCC4(C)C3CCC21C` (configuration not stated), the “activity change, negative = inhibition” value was -5.01%.

Turning to `NC(=O)NN=Cc1ccc([N+](=O)[O-])o1`, the “activity change, negative = inhibition” value is -2.99%. On the same count and under the same terms, with `O=C(Nc1ccccc1-c1cn2c(CN3CCNCC3)csc2n1)c1cnc2ccccc2n1` the figure was -8.48%; with `Cc1cnc(C(=O)O)c[n+]1[O-]`, 11.5%. The same measure, in the same setting: the result for `COC[C@@H](c1ccc(C(F)(F)F)cc1)N1CCN(C2(C)CCN(C(=O)c3c(C)ncnc3C)CC2)C[C@H]1C` reads -2.85%; that for `O=C(O)C=Cc1ccc(O)c(O)c1`, 16%. With `O=c1c(-c2ccc(O)cc2)coc2cc(O[C@@H]3O[C@H](CO)[C@H](O)[C@H](O)[C@H]3O)ccc12`, the “activity change, negative = inhibition” value is 10.6%.

Regarding `CC(C)n1cnc2c(NCCCCCCNC(=O)OC(C)(C)C)nc(NCCO)nc21`, the “activity change, negative = inhibition” value is -12.6%.

On to `COc1ccc(-c2cc(=O)c3c(O)cc(O)cc3o2)cc1O`, for which the “activity change, negative = inhibition” value is -5.97%.
